Compound activity deposited in PubChem BioAssay by several laboratories.
The list is not random: actives were taken first. Their share in the collection is about 3.8%.
Y pestis TopoI: Y. pestis Topo-I inhibition via cleavage products; Y. pestis Topo-I cleavage product accumulation, plate reader; activity, % at 10 µM; 360,000 compounds, 0.064% hits; in the data active means activity above about 50%, passing the limit was not always enough
Mtb hypoxia inh: Mtb hypoxia fluorescent reporter inhibition | M. tuberculosis hypoxia-regulated fluorescent reporter, fluorescence | fluorescence inhibition, % (concentration not given with the values) | 300,000 compounds, 0.1% hits | AID 1159583; in the data active means fluorescence inhibition mostly above about 23%, no sharp cut-off; inactive means mostly below about 17%
GDH-TPI inh: inhibits GDH-TPI coupling enzymes, artifact for Mtb FBA screen; inhibition, % at 4.8 µM; GDH-TPI coupled enzyme counterscreen, NADH absorbance; 360,000 compounds, 1.2% hits; in the data active means inhibition above about 30%;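 further: 0% = DMSO wells and 100% = wells lacking the enzyme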
PrP UTR inh: suppresses PrP 5' UTR mRNA reporter expression | cell-based PrP 5' UTR mRNA reporter, plate reader | inhibition, % (test concentration not listed) | 340,000 compounds, 0.35% hits; in the data active means inhibition above about 52%; further: 0 = median of the neutral control wells
FBA Mtb inh: inhibitors of M. tuberculosis fructose-bisphosphate aldolase; inhibition, % at 1 µM; 360,000 compounds, 2.3% hits; purified M. tuberculosis FBA, fluorescence read-out; P9WQA3; in the data active means inhibition above about 27%;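 further: 0% = vehicle and 100% = reference inhibitor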
Target sequence (P9WQA3 whole entry, looked up): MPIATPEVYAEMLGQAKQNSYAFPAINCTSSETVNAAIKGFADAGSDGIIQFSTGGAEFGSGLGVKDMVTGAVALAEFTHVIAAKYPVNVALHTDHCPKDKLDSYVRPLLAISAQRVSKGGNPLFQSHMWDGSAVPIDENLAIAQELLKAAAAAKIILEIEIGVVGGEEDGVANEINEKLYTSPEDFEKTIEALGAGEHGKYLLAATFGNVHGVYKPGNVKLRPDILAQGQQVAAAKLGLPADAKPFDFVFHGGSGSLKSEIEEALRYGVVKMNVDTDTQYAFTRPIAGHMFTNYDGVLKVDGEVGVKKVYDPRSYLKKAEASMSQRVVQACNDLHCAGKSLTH
PrPC surface inh: inhibitors of human cell surface prion protein PrPC. P04156. TR-FRET read-out. AID 720596. 370,000 compounds, 0.43% hits. inhibition, % at 13.8 µM; in the data active means inhibition above about 24%; further: 0% = median of the test wells and 100% = reference compound wells
Active calls of the source: *; ! = a repeat was not active.

`Cc1cc(C(=O)N/N=C/c2c[nH]c3ccccc23)c(C)o1` gave Y pestis TopoI -5, GDH-TPI inh 8, PrP UTR inh -18, FBA Mtb inh -3 and PrPC surface inh 0.
Screening C=C(C)C(=O)N1CC2(CC(c3cccc(NC(=O)CC(c4ccccc4)c4ccccc4)c3)=NO2)CC1C(N)=O (stereo not drawn) returned Mtb hypoxia inh -6.
Screening Cc1ccc(C2C3C(=O)N(C)C(=O)C3[C@]3(Cc4ccccc4)C(=O)N(CCO)CC(=O)N23)o1 (stereo partly drawn) returned Mtb hypoxia inh -10.
O=C(N/N=C/c1cc(Cl)cc([N+](=O)[O-])c1O)c1ccc2c(c1)OCO2 was read as Y pestis TopoI 0, GDH-TPI inh 17, PrP UTR inh 4, FBA Mtb inh -5 and PrPC surface inh -4.
Screening Cc1cc(=O)oc2cc(OCC(=O)N3C[C@H]4C[C@@H](C3)c3cccc(=O)n3C4)c(Cl)cc12 returned Y pestis TopoI -5, GDH-TPI inh 13, PrP UTR inh -12, FBA Mtb inh 8 and PrPC surface inh -12.
CC(C)C(NC(=O)c1cccc(S(=O)(=O)N2CCCC2)c1)c1nc2ccccc2[nH]1 (stereo not drawn) was read as Mtb hypoxia inh 12.
Screening O=C(O)c1ccc(-c2ccc(-c3ccccc3)cc2)s1 returned Y pestis TopoI 4, GDH-TPI inh 27, PrP UTR inh 35 and FBA Mtb inh 118*.
For Cc1cccn2c(=O)c3cc(S(=O)(=O)c4ccc(Br)cc4)c(=N)n(C4CCCCC4)c3nc12 the results were Y pestis TopoI 1, Mtb hypoxia inh -2, GDH-TPI inh -2, PrP UTR inh -9, FBA Mtb inh 1 and PrPC surface inh 3.
`Oc1ccc(C=NNc2ccc(Cl)nn2)cc1O` gave Mtb hypoxia inh 20.
Screening CN(C)c1ccc(C=NNC(=O)c2cccnc2)cc1 returned Y pestis TopoI -8, GDH-TPI inh 52*, PrP UTR inh -26, FBA Mtb inh 1 and PrPC surface inh -1.
`COCCOC(=O)c1c(N)n(CCCN2CCOCC2)c2nc3ccccc3nc12` gave Y pestis TopoI -1, Mtb hypoxia inh 14, GDH-TPI inh 15, PrP UTR inh -4, FBA Mtb inh 166* and PrPC surface inh -3.
For CC(/C=N/n1cnnc1)=C\c1ccco1 the results were Y pestis TopoI 2, GDH-TPI inh 39*, PrP UTR inh -9, FBA Mtb inh 1 and PrPC surface inh 6.
`COc1ccc2cc(OCC(=O)NNC(=O)Nc3ccc(F)cc3)ccc2c1` gave Y pestis TopoI 26, Mtb hypoxia inh 1, GDH-TPI inh 7, PrP UTR inh 2, FBA Mtb inh 7 and PrPC surface inh 6.
For O=[N+]([O-])c1ccc(SCCc2ccncc2)cc1 the results were Y pestis TopoI -2, Mtb hypoxia inh -9, GDH-TPI inh 42*!, PrP UTR inh -8, FBA Mtb inh -3 and PrPC surface inh -16.
For COc1ccc(C(=O)N/C(=C\c2ccc(-c3cccc([N+](=O)[O-])c3)o2)C(=O)NCCCN2CCOCC2)cc1 the results were Y pestis TopoI -7, GDH-TPI inh 47*, FBA Mtb inh -3 and PrPC surface inh -23.
Screening O=C(CN1C(=O)S/C(=C\c2cccs2)C1=O)Nc1ccc(O)c(C(=O)O)c1 returned Y pestis TopoI -4, Mtb hypoxia inh 0, GDH-TPI inh 38*, PrP UTR inh -6, FBA Mtb inh 0 and PrPC surface inh -2.
`Cc1nn2cnnc2c(C)c1Cc1c(F)cccc1Cl` gave Y pestis TopoI 0, Mtb hypoxia inh 14, GDH-TPI inh -3, PrP UTR inh -2, FBA Mtb inh 141* and PrPC surface inh 5.
For CC(N=Cc1c(O)n(C2CC2)c(=S)[nH]c1=O)c1ccccc1 (stereo not drawn) the results were Y pestis TopoI 5, Mtb hypoxia inh -8, GDH-TPI inh 35*, PrP UTR inh -18, FBA Mtb inh -3 and PrPC surface inh 0.
For COc1ccc(COc2cc(-c3cccc(OC)c3)nc3ccc(NC(C)=O)cc23)cc1 the results were Y pestis TopoI -4, Mtb hypoxia inh 7, GDH-TPI inh 10, PrP UTR inh -2, FBA Mtb inh 136* and PrPC surface inh 1.
Screening Cc1sc2ncnc(N3CCN(C(=O)c4ccco4)CC3)c2c1C returned Y pestis TopoI 13, Mtb hypoxia inh -4, GDH-TPI inh -1, PrP UTR inh -9, FBA Mtb inh 1 and PrPC surface inh 7.
